Bioassay records as filed in PubChem BioAssay.
CCHF vOTU inh – CCHFV vOTU protease inhibitors, primary screen, biochemical, Pep-AMC substrate, fluorescence. inhibition, % at 11.5 µM. Crimean-Congo hemorrhagic fever virus L polyprotein viral ovarian tumor (vOTU) protease …. actives 0.55% (n = 370,000); in the data active = inhibition above about 30%; also: 0% = vehicle wells with enzyme and 100% = no enzyme wells
BJeLR viability – MLPCN primary cell-based screen for lethality selective to Ras in HRASV12 cells; BJeLR (HRASV12) viability, CellTiter-Glo ATP luminescence, 48 h; inhibition, % (concentration not given with the values); actives 0.17% (n = 300,000); AID 1554, 2009; in the data active = inhibition above about 50%; inconclusive = no clear call, values can overlap the other calls
Sa RN4220 lethal – growth inhibition of S. aureus RN4220, primary screen, OD600. 16 h. inhibition, % (no concentration beside the values). AID 1259311, 2017. actives 0.33% (n = 330,000); in the data active = inhibition above about 85%;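 also: plate controls were untreated cells for no effect and reference antibiotic for full effect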
Mtb hypoxia rep – PubChem AID 1159583; M. tuberculosis hypoxia-regulated fluorescent reporter, fluorescence; fluorescence inhibition, % (test concentration not listed); actives 0.1% (n = 300,000); in the data active = fluorescence inhibition mostly above about 23%, no sharp cut-off; inactive = mostly below about 17%
RecA intein inh – Mtb RecA intein splicing inhibitors, primary screen, biochemical, fluorescence, HTS; Protein RecA (Mycobacterium tuberculosis (strain ATCC 25618 / H37Rv)), P9WHJ3; cell-free RecA intein splicing; actives 0.75% (n = 290,000); AID 2221, 2009; inhibition, % (concentration not given with the values); in the data active = inhibition above about 30%; inconclusive = no clear call, values can overlap the other calls;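 also: 0% = vehicle wells and 100% = reference inhibitor control wells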
Target sequence (P9WHJ3 whole entry, looked up): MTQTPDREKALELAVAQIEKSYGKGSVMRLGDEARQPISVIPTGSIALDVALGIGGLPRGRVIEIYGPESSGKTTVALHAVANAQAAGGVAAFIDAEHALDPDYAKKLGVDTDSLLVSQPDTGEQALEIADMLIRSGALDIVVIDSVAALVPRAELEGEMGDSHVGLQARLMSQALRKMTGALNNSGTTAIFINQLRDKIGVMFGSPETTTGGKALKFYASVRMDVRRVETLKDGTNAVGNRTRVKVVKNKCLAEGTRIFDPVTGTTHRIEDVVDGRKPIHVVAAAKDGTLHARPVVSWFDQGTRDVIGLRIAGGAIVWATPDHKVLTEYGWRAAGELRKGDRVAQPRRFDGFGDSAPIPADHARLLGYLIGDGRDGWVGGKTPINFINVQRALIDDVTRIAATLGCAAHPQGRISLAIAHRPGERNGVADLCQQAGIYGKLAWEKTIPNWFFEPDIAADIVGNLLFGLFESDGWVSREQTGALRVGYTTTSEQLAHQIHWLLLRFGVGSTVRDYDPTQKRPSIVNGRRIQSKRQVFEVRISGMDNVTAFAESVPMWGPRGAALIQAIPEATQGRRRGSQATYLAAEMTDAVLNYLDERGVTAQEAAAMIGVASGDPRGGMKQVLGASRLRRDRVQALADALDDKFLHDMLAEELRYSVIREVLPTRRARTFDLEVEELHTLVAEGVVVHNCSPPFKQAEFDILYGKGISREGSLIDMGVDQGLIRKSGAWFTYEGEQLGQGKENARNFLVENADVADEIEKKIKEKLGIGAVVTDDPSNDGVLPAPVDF
Sa ugtP lethal – growth inhibition of ugtP-null S. aureus, primary screen, RN4220 ugtP deletion, OD600; 16 h; growth inhibition, % (test concentration not listed); actives 0.54% (n = 330,000); AID 1259309, 2017; in the data active = growth inhibition above about 68%;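 also: plate controls were untreated wells for no effect and antibiotic for full effect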
GFP chromo cs – counter-screen: blocks GFP chromophore formation, dose response, counter-screen, biochemical, fluorescence, homogeneous | shares compounds with RecA intein inh | cell-free GFP chromophore formation | EC50, µM | actives 83% (n = 2,100) | AID 434968, 2010; call rule not given here
* marks the source's active call; other numbers are inactive results; ? = inconclusive; nt = no result given; ! = not active in a repeat. Compounds with a hit are over-represented: about 1.6% of the library has one in this group of screens.

SMILES	CCHF vOTU inh	BJeLR viability	Sa RN4220 lethal	Mtb hypoxia rep	RecA intein inh	Sa ugtP lethal	GFP chromo cs
CC1(C)Cc2ccccc2C(Nn2cnnc2)=N1	0.2	-8.3	3.0	14.4	1.4	0.5	nt
CC(C)c1ccc(N2C(=O)CC(Sc3ncn[nH]3)C2=O)cc1 (configuration not stated)	7.5	-3.7	6.8	-13.0	20.5	19.5	nt
Clc1ccc(C2C3CN(CC4CCCCC4)C(c4ccccc4)C34CC2(c2cccnc2)C4)cn1 (configuration not stated)	nt	nt	2.4	-2.7	nt	-2.9	nt
N#CCCn1[nH]c(-c2ccccc2)cc1=O	4.5	11.5	10.5	5.1	97.1*	-2.6	5.08*
COc1cccc(/C=C2\SC(=S)N(CCCC(=O)N(CCO)c3ccccc3)C2=O)c1	25.7	55.1*	2.9	7.8	37.4*	-20.1	31.9*
CN(C)c1nc(NCc2ccccc2)nc(NN=Cc2ccc(Cl)cc2Cl)n1	nt	nt	-5.1	1.2	nt	-8.9	nt
CCCCNC(=O)c1c(N)n(Cc2ccc3c(c2)OCO3)c2nc3ccccc3nc12	6.7	-3.0	-3.8	1.1	68.5*	-11.8	>38
CCOC(=O)C1C2COc3ccc(C)cc3C2N2C(=O)c3cc(Br)ccc3NC(=O)[C@@]12C (some centres not stated)	nt	nt	-1.5	-3.4	nt	-13.7	nt
Oc1ccc(NC(=S)N=Nc2c(O)[nH]c3ccc(Br)cc23)cc1	5.0	4.2	6.4	0.4	67.5*	-31.5	>38
CN1CCN(Cc2cc(C(C)(C)C)c(O)c(C(C)(C)C)c2)CC1	-4.5	-7.2	4.0	9.4	0.9	-1.4	nt
O=C(CSCc1cc(=O)[nH][nH]1)Nc1ccc(F)cc1	-13.1	4.3	3.5	-1.0	84.5*	2.9	12.4*
Cc1cc(C)nc(N2N=C(C(C)(C)C)CC2=O)n1	21.3	-7.8	5.3	15.0	39.8*	-4.1	33.8*
Cc1nn(-c2ccccc2)c2c1C(c1cccs1)C(C#N)=C(N)O2 (configuration not stated)	nt	-3.0	nt	nt	91.9*	nt	9.81*
CCCCc1ccc(NC(=O)CSCc2cc(=O)[nH][nH]2)cc1	10.9	-8.3	2.5	4.1	64.2*	8.2	17.3*
COc1ccc(/C=C2/SC(=S)N(CCCC(=O)Nc3cccc(O)c3)C2=O)cc1	-0.5	7.3	29.5	1.3	38.3*	15.0	>38
Cn1cccc1-c1cc(C(=O)NN=CC=Cc2ccccc2)[nH]n1	nt	nt	17.0	-1.4	nt	41.8	nt
O=C(c1cc(F)c(F)cc1Cl)N1CCN(c2ccc([N+](=O)[O-])c3ncccc23)CC1	-15.5	-2.4	5.0	9.6	32.3*	6.0	23.2*
COc1ccc([N+](=O)[O-])cc1C1NN=C(c2ccccc2O)S1 (configuration not stated)	6.4	-9.7	3.6	4.6	-0.5	-2.8	nt
COC(=O)C1=C(c2cc3ccccc3s2)CC2CCC1N2C(=O)NCCNC(C)=O (configuration not stated)	nt	nt	2.2	19.9	nt	0.7	nt
C=CC1c2cc(C)ccc2N(S(=O)(=O)c2ccc(C)cc2)C(c2ccc(OC(C)=O)cc2)C1(C#N)C#N (configuration not stated)	nt	nt	13.3	8.1	nt	16.6	nt
CC1=C(C(=O)O)N2C(=O)C(NC(=O)c3nn(C)c(C)c3Cl)C2SC1 (configuration not stated)	9.3	2.9	19.0	1.2	1.2	23.1	nt
O=C(C=Cc1ccccc1)N1CCC(Cc2ccccc2)CC1	nt	nt	1.2	4.4	nt	-9.9	nt
CCOC(=O)c1cc2sc(C)cc2n1CC(=O)N1CCOCC1	12.0	2.9	3.5	-1.2	-0.2	2.1	nt
CCOC(=O)C1Oc2ccccc2C(c2ccc(OC)cc2)=C1C(=O)OC (configuration not stated)	12.4	nt	4.4	-0.3	nt	33.9	nt
CCc1ccc(NC(=O)CSc2ccc(-c3sc(C)nc3C)nn2)cc1	7.6	-4.0	2.2	14.0	82.3*	5.4	>38
SMILES	CCHF vOTU inh	BJeLR viability	Sa RN4220 lethal	Mtb hypoxia rep	RecA intein inh	Sa ugtP lethal	GFP chromo cs
Cc1ccc(N2C(=O)C(Cl)=C(N3CCOCC3)C2=O)cc1Cl	-16.9	2.9	5.1	9.9	73.8*	-4.4	?
CCN(CC)CCNC(=O)c1ccc2c(c1NCCO)C(=O)c1ccccc1C2=O	58.9*	0.8	27.2	11.3	78.4*	8.3	6.89*
O=C(CN1C(=O)S/C(=C\C=C\c2ccccc2)C1=O)Nc1ccc(C(=O)O)cc1	14.2	0.8	4.7	10.9	35.3*	9.5	>38
Cn1c(SCC(=O)NCC2CCCO2)ncc(C(=O)Nc2ccc(Cl)cc2)c1=O (configuration not stated)	-2.0	15.8	3.7	7.2	54.3*	0.8	>38
CCCc1nn(-c2ccccc2)c2c1C(c1cccs1)C(C#N)=C(N)O2 (configuration not stated)	-9.1	-4.0	4.6	2.2	66.6*	-5.8	16.5*
CN1CCN(C(c2ccc(Cl)cc2)c2cc(Cl)c3cccnc3c2O)CC1 (configuration not stated)	16.7	-1.6	nt	nt	79.4*	nt	30.8*
CC(C)C[C@@]12C(=O)N(c3cccc(Br)c3)C(=O)N1C(c1ccc(Cl)cc1)C1C(=O)N(C3CCCCC3)C(=O)C12 (some centres not stated)	nt	nt	-2.9	-6.8	nt	-25.1	nt
CCOC(=O)c1c(C)oc2c1c(C=NCCC(=O)O)c(O)c1ccccc12	9.5	1.8	9.5	9.1	33.6*	4.3	33.8*
N#CC(C#N)=NNc1ccc(-n2ccc(C(F)(F)F)n2)cc1	8.8	59.0*	nt	nt	78.6*	nt	6.4*
Cc1ccc(-c2cc[n+](Cc3ccccc3)cc2)cc1	-3.0	nt	2.2	0.9	-1.9	1.5	nt
CC1=NN(Cc2ccccc2)C(=O)/C1=C\c1ccc(N(C)C)cc1	8.1	5.2	-9.6	-2.0	93.9*	-3.8	?
CC(C)(C)OC(=O)NCCCCC(NC(=O)c1nc[nH]c1C(=O)NC(CCCCNC(=O)OC(C)(C)C)C(=O)OC(C)(C)C)C(=O)OC(C)(C)C (configuration not stated)	nt	nt	5.6	1.9	nt	3.0	nt
C=CCC(CC(=O)NCCO)C(=O)NC(COC(=O)C(CC=C)CC(=O)OC(C)(C)C)Cc1c[nH]c2ccccc12 (configuration not stated)	nt	nt	6.1	15.0	nt	2.6	nt
CCCCCCSc1ccc(C2N[C@@](CC(C)C)(C(=O)OC)C3C(=O)N(CC)C(=O)C23)cc1 (some centres not stated)	nt	nt	-7.7	6.5	nt	2.0	nt
COc1ccc(NC(C)=C2C(=O)C(=O)N(CCO)C2c2ccc([N+](=O)[O-])cc2)cc1 (configuration not stated)	nt	nt	5.4	6.1	nt	-0.5	nt
Cc1nn(-c2ccccc2)c2c1C(c1ccco1)C(C#N)=C(N)O2 (configuration not stated)	-2.4	11.1	-4.2	-8.4	68.1*	-6.1	17.8*
O=C1CCC=CCC(CC(=O)N(CCO)Cc2ccccc2)C(=O)NC(Cc2ccccc2)CO1 (configuration not stated)	nt	nt	4.6	9.3	nt	-0.5	nt
CC(C)[C@H](NC(=O)Nc1ccc(Oc2ccccc2)cc1)C(=O)O	0.7	1.7	nt	nt	62.0*	nt	>38
CCC1=C(OC(=O)N(CC)CC)N2C(=O)OC(=NCC(=O)OC)[C@]2(Cc2ccccc2)C2C1=CCC1C(=O)N(CC(=O)OC)C(=O)C12 (some centres not stated)	nt	nt	8.5	4.0	nt	1.0	nt
NC(=O)C1(NC(=O)C2CC3(CC(c4cccc(NC(=O)c5cc([N+](=O)[O-])cc([N+](=O)[O-])c5)c4)=NO3)CN2C(=O)c2ccccc2)CC1 (configuration not stated)	nt	nt	-2.4	21.8	nt	-4.9	nt
